# According to the supplement of paper PMC8728848:
# The sample as a whole holds a higher share of the strongest signals than the screen did.
# Tests used:
# Assay in all cases: glycan array binding signal (z-score within array); higher = stronger binding
# Details in all cases: glycan notation: IUPAC condensed, linker removed
# Fuc(a1-2)Gal = biological target: Fuc(a1-2)Gal
# How it was run: (§1)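 Glycan array data came from 3228 arrays in the Consortium for Functional Glycomics database, and only arrays with an available protein sequence were kept. Glycan names were put into IUPAC-condensed notation, and columns mapping to the same glycan were averaged. The binding signal is a within-array Z-score, averaged across arrays of one protein sequence run at different concentrations or buffers and across linkers. A negative Z-score can be read as non-binding.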
# Fuc(a1-2)Gal(b1-3)GlcNAc = biological target: Fuc(a1-2)Gal(b1-3)GlcNAc
# How it was run: as §1
# Fuc(a1-2)Gal(b1-4)Glc6S = biological target: Fuc(a1-2)Gal(b1-4)Glc6S
# How it was run: as §1
# [1] = biological target: Fuc(a1-2)Gal(b1-4)[Fuc(a1-3)]GlcNAc(b1-2)Man(a1-3)[Fuc(a1-2)Gal(b1-4)[Fuc(a1-3)]GlcNAc(b1-2)Man(a1-6)]Man(b1-4)GlcNAc(b1-4)[Fuc(a1-6)]GlcNAc
# How it was run: as §1
# [2] = biological target: Fuc(a1-2)Gal6S(b1-3)GlcNAc
# How it was run: as §1
# [3] = biological target: Fuc(a1-2)[GalNAc(a1-3)]Gal(b1-4)GlcNAc
# How it was run: as §1
# [4] = biological target: Fuc(a1-2)[GalNAc(a1-3)]Gal(b1-4)GlcNAc(b1-2)Man(a1-3)[Fuc(a1-2)[GalNAc(a1-3)]Gal(b1-4)GlcNAc(b1-2)Man(a1-6)]Man(b1-4)GlcNAc(b1-4)[Fuc(a1-6)]GlcNAc
# How it was run: as §1
# [5] = biological target: Fuc(a1-3)[Gal(b1-4)]GlcNAc(b1-6)GalNAc
# How it was run: as §1
# [6] = biological target: Gal(a1-3)Gal(b1-3)GlcNAc(b1-3)GalNAc
# How it was run: as §1
# [7] = biological target: Gal(a1-4)Gal(b1-3)GlcNAc(b1-2)Man(a1-3)[Gal(a1-4)Gal(b1-3)GlcNAc(b1-2)Man(a1-6)]Man(b1-4)GlcNAc(b1-4)GlcNAc
# How it was run: as §1
# [8] = biological target: Gal(b1-3)GlcNAc(b1-2)Man(a1-3)[Gal(b1-3)GlcNAc(b1-2)Man(a1-6)]Man(b1-4)GlcNAc(b1-4)[Fuc(a1-6)]GlcNAc
# How it was run: as §1
# [9] = biological target: Gal(b1-3)GlcNAc(b1-6)[Gal(b1-3)]GalNAc
# How it was run: as §1
# [10] = biological target: Gal(b1-4)GalNAc(a1-3)[Fuc(a1-2)]Gal(b1-4)GlcNAc
# How it was run: as §1
# Gal(b1-4)GlcNAc(b1-2)Man = biological target: Gal(b1-4)GlcNAc(b1-2)Man
# How it was run: as §1
# [11] = biological target: Gal(b1-4)GlcNAc(b1-2)Man(a1-3)[Man(a1-6)]Man(b1-4)GlcNAc(b1-4)GlcNAc
# How it was run: as §1
# [12] = biological target: Gal(b1-4)GlcNAc(b1-3)Gal(b1-3)GlcNAc
# How it was run: as §1
# [13] = biological target: Gal(b1-4)GlcNAc(b1-3)Gal(b1-4)GlcNAc(b1-3)Gal(b1-4)GlcNAc(b1-2)[Gal(b1-4)GlcNAc(b1-3)Gal(b1-4)GlcNAc(b1-3)Gal(b1-4)GlcNAc(b1-6)]Man(a1-6)[Gal(b1-4)GlcNAc(b1-3)Gal(b1-4)GlcNAc(b1-3)Gal(b1-4)GlcNAc(b1-2)Man(a1-3)]Man(b1-4)GlcNAc(b1-4)[Fuc(a1-6)]GlcNAc
# How it was run: as §1
# [14] = biological target: Gal(b1-4)GlcNAc(b1-3)Gal(b1-4)GlcNAc(b1-3)Gal(b1-4)GlcNAc(b1-3)Gal(b1-4)GlcNAc(b1-2)[Gal(b1-4)GlcNAc(b1-3)Gal(b1-4)GlcNAc(b1-3)Gal(b1-4)GlcNAc(b1-3)Gal(b1-4)GlcNAc(b1-6)]Man(a1-6)[Gal(b1-4)GlcNAc(b1-3)Gal(b1-4)GlcNAc(b1-3)Gal(b1-4)GlcNAc(b1-3)Gal(b1-4)GlcNAc(b1-2)Man(a1-3)]Man(b1-4)GlcNAc(b1-4)[Fuc(a1-6)]GlcNAc
# How it was run: as §1
# [15] = biological target: Gal(b1-4)GlcNAc(b1-3)Gal(b1-4)GlcNAc(b1-3)Gal(b1-4)GlcNAc(b1-3)Gal(b1-4)GlcNAc(b1-3)Gal(b1-4)GlcNAc(b1-2)[Gal(b1-4)GlcNAc(b1-3)Gal(b1-4)GlcNAc(b1-3)Gal(b1-4)GlcNAc(b1-3)Gal(b1-4)GlcNAc(b1-3)Gal(b1-4)GlcNAc(b1-6)]Man(a1-6)[Gal(b1-4)GlcNAc(b1-3)Gal(b1-4)GlcNAc(b1-3)Gal(b1-4)GlcNAc(b1-3)Gal(b1-4)GlcNAc(b1-3)Gal(b1-4)GlcNAc(b1-2)Man(a1-3)]Man(b1-4)GlcNAc(b1-4)[Fuc(a1-6)]GlcNAc
# How it was run: as §1
# [16] = biological target: Gal(b1-4)GlcNAc(b1-3)Gal(b1-4)[Fuc(a1-3)]GlcNAc(b1-3)Gal(b1-4)[Fuc(a1-3)]GlcNAc
# How it was run: as §1
# [17] = biological target: Gal(b1-4)GlcNAc(b1-3)[Gal(b1-4)GlcNAc(b1-6)]Gal(b1-4)GlcNAc
# How it was run: as §1
# [18] = biological target: Gal(b1-4)GlcNAc(b1-6)[Gal(b1-4)GlcNAc(b1-3)]GalNAc
# How it was run: as §1
# [19] = biological target: Gal3S(b1-3)[Fuc(a1-4)]GlcNAc
# How it was run: as §1
# Gal3S6S(b1-4)GlcNAc6S = biological target: Gal3S6S(b1-4)GlcNAc6S
# How it was run: as §1
# Gal4S6S(b1-4)GlcNAc = biological target: Gal4S6S(b1-4)GlcNAc
# How it was run: as §1
# Gal6P(b1-4)GlcNAc = biological target: Gal6P(b1-4)GlcNAc
# How it was run: as §1
# [20] = biological target: GlcNAc(b1-2)Gal(b1-3)GalNAc
# How it was run: as §1
# [21] = biological target: GlcNAc(b1-2)[GlcNAc(b1-4)]Man(a1-3)[GlcNAc(b1-2)Man(a1-6)]Man(b1-4)GlcNAc(b1-4)GlcNAc
# How it was run: as §1
# [22] = biological target: GlcNAc(b1-3)Gal(b1-4)GlcNAc(b1-3)Gal(b1-4)GlcNAc(b1-3)Gal(b1-4)GlcNAc(b1-2)[GlcNAc(b1-3)Gal(b1-4)GlcNAc(b1-3)Gal(b1-4)GlcNAc(b1-3)Gal(b1-4)GlcNAc(b1-6)]Man(a1-6)[GlcNAc(b1-3)Gal(b1-4)GlcNAc(b1-3)Gal(b1-4)GlcNAc(b1-3)Gal(b1-4)GlcNAc(b1-2)Man(a1-3)]Man(b1-4)GlcNAc(b1-4)[Fuc(a1-6)]GlcNAc
# How it was run: as §1
# GlcNAc(b1-3)Man = biological target: GlcNAc(b1-3)Man
# How it was run: as §1
binder,measurement,setting,value
"Cp ZmpB (Clostridium perfringens), Q0TR08 (protein) MNKRKIAAIILATMITNLSATTIDVLAQELNTKNNSKVEVSHDDESHQARVSKFDLYNSDKLDAYNQEFQVSRSNIKSINNNGGKYNSSTIDKAIDGNLETHWETGKPNDANFTNEVVVTFNEITNIDRIVYSARRDSARGKGFAKEFEIYASLKDEGDDFNLVSSGEYTESTRDLVEIKFNPTDFKRLKFKFKKADQNWASAAEFMFYKEDKLNEKFNGLFTDSSMNKVSEEFNTLEKLNAFENELKDHPIYDLYKEGLNNARAILTETSENPTKATLGQITYNLNDDYNNQYRMPYKNIKAIKNNGRHYAAQNIEKAIDNDVNTYWETGTLNSSSFNNEVEVEFNDLVTLDRIVYGSRQSDLKGFAEEVYIYASRTSKGDTYKLVATGAHEATKGLVEAKFEPTEFKRVKFKFKKSKQNSATLNELMFYKPDEVYSSIPKLFTDGTMSELSEEFNSLEKINAFKEKAKNHPLYNDFNETIELAESLISNPRKEDVLELEMRGDSISEAKKRKVWNFQDWQITGLSARAGDKITVYVDVAEGDPTPTLLYKQSLTQHGGATSFQLKPGKNEITIPEINYESNGIPKDVIQGGDLFFTNYKSDSQKRAPKVRIEGASKYPVFILGKSDENEVMKELEAYVEKIKAEPKTTPNIFAVSSNKSLEFVQATYALDWYKKNNKTPKYTAEQWDQYIADAMGFWGFDNSKDVNSDFNFRIMPMVKNLSGGAFMNAGNGVIGIRPGNQDAILAANKGWGVAHELGHNFDTGGRTIVEVTNNMMPLFFESKYKTKTRITDQNIWENNTYPKVGLDDYSNNELYNKADSTHLAQLAPLWQLYLYDNTFYGKFERQFRERDFGNKNREDIYKSWVVAASDAMELDLTEFFARHGIRVDDKVKEDLAKYPKPDKKIYYLNDLAMNYKGDGFTENAKVSVSTSGSNGNIKLSFSVDDENKDNILGYEIRRDGKYVGFTSNDSFVDTKSNLDEDGVYVVTPYDRKLNTLNPIEVNALQPTLSVNPVITLALGEEFNEEEYIVAKDIKGNSLSESVKVKSSNVNTSKVGEYEVLYSLEDSKGNEYTKTSKVNVVSRKEYMSDLTPKQSSNGWGTVRKDKSISGGVIGLTRDGDFVDYNKGLGLHSNAEYVYDLEGKDYDYFESYVGVDKAMSSRPASSVIFKVLVDGEEKFNSGVMRSTTPQKYVKVDVKNAKELKLIVNDAGDGDSSDHASFGDAKLATLSSKPIIKGENLAYSMDEKVDLMKGITATDIEDGNITSKVQIKSSDFVEGKSGIFTVVYSVTDSDGLTSECSRTIAVTDKETQLSDLNWKSATIGSGSVRKDRAVSGNQIRLLNEDNSVETFAKGIGTHSYSEIVYNSEGYDIFDTWVGIDRHVADKKVSSVKFKVYVDGELKAETDVMRIDTPKKRLVVDVRNSKEIKLVVDVADNGNNWDHADWADAKFRNLAEYDASELNKAIEEAKKLDLNNYTEESSEALKNAISKGEEALLSKDKETINSALEELNKEMNSLVKVDLNAVINIPDKYLLKSIQNQLNKTGDITLGDMYSLTTLTLSGVEDLTGLENAKNLETLNMDYNEVKDLRPLSKLKKLNTLNAQEQFIAAGELKPSNGKVIGDSKVYNREGKNVAKTIRVVDKNGNTILEQDAKDEFTINTKDLSSGLYGVHVLFEDEGFSGVMFYLFNV",glycan array binding signal (z-score),Fuc(a1-2)Gal,22.4
same,glycan array binding signal (z-score),Fuc(a1-2)Gal(b1-3)GlcNAc,-0.148
same,glycan array binding signal (z-score),Fuc(a1-2)Gal(b1-4)Glc6S,-0.219
same,glycan array binding signal (z-score),[1],-0.251
same,glycan array binding signal (z-score),[2],-0.122
same,glycan array binding signal (z-score),[3],-0.068
same,glycan array binding signal (z-score),[4],-0.353
same,glycan array binding signal (z-score),[5],-0.181
same,glycan array binding signal (z-score),[6],-0.001
same,glycan array binding signal (z-score),[7],-0.252
same,glycan array binding signal (z-score),[8],-0.193
same,glycan array binding signal (z-score),[9],0.823
same,glycan array binding signal (z-score),[10],0.022
same,glycan array binding signal (z-score),Gal(b1-4)GlcNAc(b1-2)Man,0.161
same,glycan array binding signal (z-score),[11],-0.033
same,glycan array binding signal (z-score),[12],1.39
same,glycan array binding signal (z-score),[13],-0.102
same,glycan array binding signal (z-score),[14],-0.093
same,glycan array binding signal (z-score),[15],3.56
same,glycan array binding signal (z-score),[16],-0.332
same,glycan array binding signal (z-score),[17],-0.301
same,glycan array binding signal (z-score),[18],0.086
same,glycan array binding signal (z-score),[19],-0.055
same,glycan array binding signal (z-score),Gal3S6S(b1-4)GlcNAc6S,1.17
same,glycan array binding signal (z-score),Gal4S6S(b1-4)GlcNAc,0.461
same,glycan array binding signal (z-score),Gal6P(b1-4)GlcNAc,-0.373
same,glycan array binding signal (z-score),[20],2.81
same,glycan array binding signal (z-score),[21],1.11
same,glycan array binding signal (z-score),[22],-0.173
same,glycan array binding signal (z-score),GlcNAc(b1-3)Man,0.057
